# Hits are enriched below; roughly 6.3% of the tested compounds scored in any of these assays.
# VP16 counter – counter-screen for ROR gamma inhibitors: Gal4-VP16 reporter | Drosophila S2 Gal4-VP16 UAS-luciferase, luminescence, 20 h | Potency, µM (top dose mostly 53.6 µM), for the others: top-dose activity, negative = inhibition, usual class: inhibitors | 310,000 tested, 3.5% active | AID 2546;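 also: Gal4-VP16 expression switched on by copper sulfate through the metallothionein promoter; % is scaled to controls: 0 for no effect and ±100 for the full control effect; nearly all actives have a fitted effect of over 50% in size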
# TGFb SMAD3 inh – TGF-b pathway inhibition | HepG2 CAGA-GFP TGF-b/SMAD3 reporter, GFP fluorescence, 18 h; TGF-beta stimulated, 500 pg/mL final | Potency, µM (series often up to 46.1 µM), inactives show at the top dose activity, negative = inhibition, actives largely listed as inhibitors | 410,000 tested, 1.2% active | AID 588855; also: % is scaled to controls: 0 for no effect and ±100 for the full control effect; nearly all actives have a fitted effect of over 65% in size
#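 Using HEPG2 CAGA-GFP reporter cells at 1000 cells/well, we pinned test compounds, stimulated with recombinant TGF-beta (500 pg/mL final) and measured total well GFP after 18 h.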
# ATXN2 expr inh – reduces ATXN2 reporter expression in HEK-293 cells | HEK-293 ATXN2-luciferase reporter, luminescence, 24 h | Potency, µM (series often up to 57 µM), for inactives: at the top dose activity change, negative = inhibition, usual class: inhibitors | 360,000 tested, 0.72% active; also: % is scaled to controls: 0 for no effect and ±100 for the full control effect; nearly all actives have a fitted effect of over 55% in size
#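 ATXN2-luciferase reporter cells (luciferase flanked by upstream and downstream ATXN2 gene portions) were treated 24 h at 37 °C with compounds at up to 57 uM. SteadyGlo luminescence gave expression; GF-AFC fluorescence gave viability.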
# HepG2 tox – counter-screen for TGF-b inhibitors: cytotoxicity in HepG2 cells; HepG2 CAGA-GFP viability, ATP luminescence, 18 h; Potency, µM (titrated, usually from 46.1 µM), for the others: top-dose activity change, negative = cytotoxicity, most hits filed as cytotoxic; 410,000 tested, 0.76% active
#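 CellTiter-Glo luminescence gave cytotoxicity after 18 hours at 37 degrees C. The cells were HepG2 CAGA-GFP in 1% FBS DMEM, stimulated with 500 pg/mL TGF-beta after compound addition. %Activity was normalised to no-cell wells (complete cell-killing) and DMSO (no toxicity), and curves were fitted and classified.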
# S2 tox – viability counter-screen for ATXN expression inhibitors; Potency, µM (highest dose often 56.7 µM), actives largely listed as cytotoxic; S2 cells (HEK-293 line with an ATXN2-luciferase reporter) viability, CellTiter-Fluor protease fluorescence, 24 h; AID 651635; 400,000 tested, 0.49% active; also: nearly all actives have a fitted effect of over 40% in size
# RORgamma inh – ROR gamma (mouse) transcription inhibition; 310,000 tested, 5.4% active; Drosophila S2 Gal4-RORgamma UAS-luciferase reporter, 20 h; P51450; AID 2551; Potency, µM (series often up to 53.6 µM), without a hit: at the highest dose activity change, negative = inhibition, hits mostly inhibitors; also: % is scaled to controls: 0 for no effect and ±100 for the full control effect; nearly all actives have a fitted effect of over 60% in size
# Target sequence (P51450 whole entry, looked up, the tested form may be a part): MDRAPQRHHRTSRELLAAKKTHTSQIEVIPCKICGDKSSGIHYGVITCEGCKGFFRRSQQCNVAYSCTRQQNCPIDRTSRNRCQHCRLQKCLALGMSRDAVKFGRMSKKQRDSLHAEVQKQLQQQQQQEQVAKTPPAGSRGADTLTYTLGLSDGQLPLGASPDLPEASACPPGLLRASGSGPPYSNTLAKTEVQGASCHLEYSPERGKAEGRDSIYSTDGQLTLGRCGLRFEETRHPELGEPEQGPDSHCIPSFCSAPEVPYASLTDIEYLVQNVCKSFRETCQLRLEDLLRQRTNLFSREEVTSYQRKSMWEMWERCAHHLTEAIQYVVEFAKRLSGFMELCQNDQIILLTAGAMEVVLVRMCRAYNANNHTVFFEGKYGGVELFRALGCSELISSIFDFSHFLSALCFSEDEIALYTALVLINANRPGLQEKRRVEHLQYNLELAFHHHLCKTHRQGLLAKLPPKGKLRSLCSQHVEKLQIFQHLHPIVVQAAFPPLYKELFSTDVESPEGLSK
#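 Luminescence from a UAS-regulated Photinus luciferase reporter in stably transfected Drosophila Schneider cells is measured; decreased signal marks ROR gamma inhibition. Fusion expression is induced by 700 uM copper sulfate for 20 hr.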
# Starred values were filed as active, the others as inactive; i = inactive; ? = inconclusive; . = no result given; [ ] = remark or other dose. Calls follow the shape of the dose curve; as a rule, active = well fitted curve in the direction sought with a large enough effect; inconclusive = small, poorly fitted or top-dose-only effect, or another doubt; inactive = no such curve, though single readings can be large; an effect the other way counts as inactive or inconclusive. Potency is read from the fitted curve at half-maximal effect.
SMILES,VP16 counter,TGFb SMAD3 inh,ATXN2 expr inh,HepG2 tox,S2 tox,RORgamma inh
O=C(c1cccs1)c1no[n+]([O-])c1C(=O)c1cccs1,11µM*,25µM*,?,-41%,28µM*,11µM*
CCOC(=O)c1c2c(n(-c3ccc(OC)cc3)c1C)C(=O)C(=O)c1ccccc1-2,.,?,8.9µM*,3.2µM*,8.9µM*,.
Clc1ccc(N=c2ssnc2Cl)nc1,-7%,19%,.,4%,?,10µM*
CCOc1ccc(OCC(=O)Nc2nccs2)cc1,-14%[10 µM],9%,?,-65%,i,13µM*
COc1cc(O)oc1C=Nc1ccc(C(=O)O)cc1,4%,-3%,-31%[11.3 µM],14µM*,i,-20%
Cc1c(C(=O)c2no[n+]([O-])c2C(=O)c2cnn(C)c2C)cnn1C,8.9µM*,7.9µM*,?,11µM*,.,10µM*
COc1ccc2nc(C)c3c(c2c1)OC(C(C)(Cl)Br)C3 (stereo not drawn),-23%,?,?,-3%,?,5µM*
Cc1ccc(C2(c3noc(CN(C)Cc4cccnc4)n3)CCCC2)cc1,13µM*,-14%,.,-22%,?,?
Cc1ccn2c(=O)cc(COc3ccc(NC(=O)COc4ccc(C)c(C)c4)cc3)nc2c1,.,-6%,.,1%,.,.
O=C(CSc1nnc2c(Cl)cc(C(F)(F)F)cn12)N(Cc1ccccc1)Cc1ccccc1,-4%,3%,-8%,11µM*,i,13%
Cc1ccc(CNC(=O)NCc2ccccc2)cc1,3%,-13%,.,-3%,i,5%
COc1ccc(/C=N/NC(=S)Nc2cccc(C(=O)O)c2)cc1OC,-26%,3%,-25%,0%,i,?
O=C(CCl)NCCCCCCCCCNC(=O)CCl,?,?,-38%,-40%,10µM*,-44%
Cc1cc(O)c(C(C)C)cc1N=Nc1ccccc1C(=O)O,-2%,?,6%,-51%,?,1%
Cc1c(CC(=O)NCCCC(=O)O)c(=O)oc2cc3c(cc12)CCC(C)(C)O3,7.1µM*,0%,3.2µM*,-3%,i,5µM*
COCCCNC(=S)NNC(=S)Nc1ccc(F)cc1F,-17%,-3%,18%,-4%,i,7.1µM*
COc1c2c(cc3c1C(CC(O)Cc1ccccc1)N(C)CC3)OCO2 (stereo not drawn),3%,-17%,-16%,-27%,i,36%
O=C(OCn1ncc(Cl)c(Cl)c1=O)c1cccc(C(F)(F)F)c1,-14%,?,?,7.1µM*,.,-6%
Cc1cccc(-n2cc(CNCCc3nc(C)cc(C)n3)c(-c3cccc(F)c3)n2)c1,-13%,11µM*,28µM*,-74%,.,-35%
Cc1ccc(-c2nc3c4ccccc4ccn3c2Cc2ccccc2C(F)(F)F)cc1,.,.,6%,.,i,.
CCCN1CNC(=S)N(c2ccccc2OC)C1,-23%,9%,-3%,-1%,i,?
CNC1=C(Br)C(=O)c2ccncc2C1=O,5.6µM*,.,.,.,.,2.2µM*
COCCNC(=S)N1CCc2cc(OC)c(OC)cc2C1COc1cc(C)cc(C)c1 (stereo not drawn),22µM*,?,-21%,-11%,?,?
COC(=O)c1cnc(Nc2nc(C(N)COCc3ccccc3)cs2)nc1C(F)(F)F (stereo not drawn),.,?,-9%,-81%,i,.
O=C(Nc1nccs1)c1ccc(-c2ccc(F)cc2)o1,?,-3%,76%,3%,i,?
SMILES,VP16 counter,TGFb SMAD3 inh,ATXN2 expr inh,HepG2 tox,S2 tox,RORgamma inh
NC(=S)NS(=O)(=O)c1ccc(N)cc1,-1%,.,.,.,.,9%
CCn1c(C)cc(C(=O)COC(=O)CNC(=O)c2ccco2)c1C,.,4%,.,-2%,i,.
Cc1nc(N)sc1-c1csc(Nc2ncccn2)n1,?,-3%,15%,2%,?,6.3µM*
CCOc1cccc(/C=N/NC(=O)c2cccnc2)c1O,0.32µM*,?,.,-20%,?,0.2µM*
COCCN1CCN(Cc2nc(C3(c4ccc(C)cc4)CCCC3)no2)CC1,6%,1%,4%,-5%,i,-13%
CCCCNC1=CC(=O)C(=O)c2ccccc21,-29%,3.5µM*,.,7.1µM*,?,8%
NNC(=O)c1cccc(COc2cccc(Br)c2)c1,?,2%,-1%,-31%,i,13µM*
COc1ccc(/C=N/Nc2cc(C)nc3ccccc23)cc1,?,?,?,-76%,?,?
Clc1cccc(-c2nc(-c3ccccn3)no2)c1,8.9µM*,?,13µM*,-36%,i,5µM*
O=C1CCC[C@@H]2C[C@@]3(C[C@@H]4CCN1[C@H]24)Nc1cc(Cl)c(Cl)cc1NC3=NCc1ccccc1,.,11µM*,0%,-32%,.,.
COC(=O)C(Cc1c[nH]c2ccccc12)NC(=O)COc1ccc(Cl)cc1Cl (stereo not drawn),.,11µM*,.,-63%,.,.
Cc1cccc(N2CCN(C(=O)c3ccc4c(c3)N(Cc3ccccc3)C(=O)c3ccccc3S4(=O)=O)CC2C)c1 (stereo not drawn),.,.,.,9%,.,.
CC(=O)C1C(=O)C=C(c2cccs2)CC1c1ccccc1 (stereo not drawn),-8%,16%,0%,4%,i,13µM*
COc1ccc(NC(=S)N2CCCCCC2)cc1OC,12%,-4%,.,0%,?,-20%
COc1ccc(-c2nc3ccccc3o2)cc1NC(=O)CSc1ccc(Cl)cc1,-26%,-3%,28%,5%,i,1.4µM*
O=C(COCC(=O)Nc1cccc(C(F)(F)F)c1)Nc1cccc(C(F)(F)F)c1,?,-20%,-14%,22µM*,i,22µM*
OC[C@H]1OC(O)C[C@@H](O)[C@H]1O (stereo partly drawn),.,.,8%,.,.,.
COC(=O)c1ccc(NC(=S)Nc2ccccn2)cc1,1µM*,-7%,18%,-1%,i,1µM*
Cc1cccc(NC(=O)c2ccc([N+](=O)[O-])cc2Cl)n1,5%,-3%,0%,-28%,i,0%[10 µM]
